Experimental data as given in PubChem BioAssay (Tox21).
Records with an inconclusive call do not appear. The source made the active and inactive calls. The call rests on the fitted dose curve; in most records, active means well fitted curve in the direction sought with a large enough effect in the repeat runs; inconclusive means weak or mixed curves; inactive means no such curve, though single readings can be large; an effect the other way counts as inactive or inconclusive.

Key:
[1] = A CellTox Green Cytotoxicity Assay to monitor cytotoxicity in HepG2 cells - 16 hour (AID 1224876); further: nearly all actives have a fitted effect of over 45% in size
Outline: (§1)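 HepG2 cells were seeded together with the CellTox Green dye at 600 cells/well, left 5 h at 37 C/5% CO2, then given compounds in DMSO. Fluorescence from dye bound to dead-cell DNA was read repeatedly over 40 h of treatment at 37 C.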

[2] = qHTS RealTime-Glo MT Cell Viability Assay in HepG2 cells - 32 hour (AID 1224877); further: nearly all actives have a fitted effect of over 55% in size
Outline: (§2)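 Cells + NanoLuc/prosubstrate dispensed (600 cells/well) → 5 h at 37 C/5% CO2 → compounds in DMSO transferred → 40 h incubation at 37 C, luminescence read at 0, 8, 16, 24, 32, 40 h.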

[3] = A CellTox Green Cytotoxicity Assay to monitor cytotoxicity in HepG2 cells - 24 hour (AID 1224878); further: nearly all actives have a fitted effect of over 45% in size
Outline: as §1

[4] = A CellTox Green Cytotoxicity Assay to monitor cytotoxicity in HepG2 cells - 40 hour (AID 1224879); further: nearly all actives have a fitted effect of over 40% in size
Outline: as §1

[5] = qHTS RealTime-Glo MT Cell Viability Assay in HEK293 cells - 0 hour (AID 1224880); further: top concentration of the series differs between compounds; nearly all actives have a fitted effect of over 45% in size
Outline: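 HEK293 cells mixed with RealTime-Glo reagents (NanoLuc plus cell-permeant prosubstrate) at 600 cells/well, preincubated 5 h at 37 C/5% CO2, then given 23 nL compound in DMSO. Nonlytic luminescence from viable cells was read at 0, 8, 16, 24, 32 and 40 h.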

[6] = A CellTox Green Cytotoxicity Assay to monitor cytotoxicity in HEK293 cells - 32 hour (AID 1224881); further: nearly all actives have a fitted effect of over 40% in size
Outline: (§3)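 HEK293 cells premixed with CellTox Green dye were seeded at 600 cells/well and left 5 h at 37 C/5% CO2 before pin transfer of 23 nL compound in DMSO. Fluorescence from dye bound to dead-cell DNA was read during 40 h treatment.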

[7] = A CellTox Green Cytotoxicity Assay to monitor cytotoxicity in HepG2 cells - 0 hour (AID 1224882); further: nearly all actives have a fitted effect of over 35% in size
Outline: as §1

[8] = A CellTox Green Cytotoxicity Assay to monitor cytotoxicity in HepG2 cells - 32 hour (AID 1224883); further: nearly all actives have a fitted effect of over 50% in size
Outline: as §1

[9] = A CellTox Green Cytotoxicity Assay to monitor cytotoxicity in HEK293 cells - 8 hour (AID 1224884); further: nearly all actives have a fitted effect of over 35% in size
Outline: as §3

[10] = qHTS RealTime-Glo MT Cell Viability Assay in HepG2 cells - 16 hour (AID 1224885); further: nearly all actives have a fitted effect of over 50% in size
Outline: as §2
On the % scale 0 is the no-effect control and ±100 the full control effect.

CC/C=C\C/C=C\C/C=C\CCCCCCCC(=O)OC
inactive: Potency [1] | Potency [2] | Potency [3] | Potency [4] | Potency [5] | Potency [6] | Potency [7] | Potency [8] | Potency [9] | Potency [10]

CCNc1nc(NC(C)(C)C)nc(OC)n1
inactive: Potency [1] | Potency [2] | Potency [3] | Potency [4] | Potency [5] | Potency [6] | Potency [7] | Potency [8] | Potency [9] | Potency [10]

Cc1cccc2c1ccc1ccccc12
inactive: Potency [1] | Potency [2] | Potency [3] | Potency [4] | Potency [5] | Potency [6] | Potency [7] | Potency [8] | Potency [9] | Potency [10]

Cc1ccc2nc(-c3ccc(N)cc3)sc2c1S(=O)(=O)O
inactive: Potency [1] | Potency [2] | Potency [3] | Potency [4] | Potency [5] | Potency [6] | Potency [7] | Potency [8] | Potency [9] | Potency [10]

CCCCCCCCSCc1cc(C)c(O)c(CSCCCCCCCC)c1
inactive: Potency [1] | Potency [2] | Potency [3] | Potency [4] | Potency [5] | Potency [6] | Potency [7] | Potency [8] | Potency [9] | Potency [10]

Cc1ccc2n[nH]nc2c1
inactive: Potency [1] | Potency [2] | Potency [3] | Potency [4] | Potency [5] | Potency [6] | Potency [7] | Potency [8] | Potency [9]

CCc1cccc(C)c1N(C(=O)CS(=O)(=O)O)C(C)COC (stereo unspecified)
inactive: Potency [1] | Potency [2] | Potency [3] | Potency [4] | Potency [5] | Potency [6] | Potency [7] | Potency [8] | Potency [9] | Potency [10]

Nc1cc([N+](=O)[O-])ccc1Cl
inactive: Potency [1] | Potency [2] | Potency [3] | Potency [4] | Potency [5] | Potency [6] | Potency [7] | Potency [8] | Potency [9]

C=Cc1ccc(O)c(OC)c1
inactive: Potency [1] | Potency [2] | Potency [3] | Potency [4] | Potency [5] | Potency [6] | Potency [7] | Potency [8] | Potency [9] | Potency [10]

CN1CCN(C)CC1
inactive: Potency [1] | Potency [2] | Potency [3] | Potency [4] | Potency [5] | Potency [6] | Potency [7] | Potency [8] | Potency [9] | Potency [10]

CCC(=O)OC/C=C(\C)CCC=C(C)C
inactive: Potency [1] | Potency [2] | Potency [3] | Potency [4] | Potency [5] | Potency [6] | Potency [7] | Potency [8] | Potency [9] | Potency [10]

CC(C=O)c1ccccc1 (stereo unspecified)
inactive: Potency [1] | Potency [2] | Potency [3] | Potency [4] | Potency [5] | Potency [6] | Potency [7] | Potency [8] | Potency [9] | Potency [10]

O=C1c2ccccc2C(=O)c2c(Cl)cccc21
inactive: Potency [1] | Potency [2] | Potency [3] | Potency [4] | Potency [5] | Potency [6] | Potency [7] | Potency [8] | Potency [9] | Potency [10]

O=C(O)CN(CCCN(CC(=O)O)CC(=O)O)CC(=O)O
inactive: cytotoxicity increase [1] -15.6% [at 15.8 µM] | activity change, negative = cytotoxic [2] 7.15% [at 15.8 µM] | cytotoxicity [3] -12.4% [at 15.8 µM] | cytotoxicity increase [4] -13.1% [at 15.8 µM] | activity change, negative = cytotoxicity [5] -10.1% [at 15.8 µM] | cytotoxicity increase [6] 1.94% [at 15.8 µM] | cytotoxicity [7] -9.07% [at 15.8 µM] | cytotoxicity increase [8] -13.5% [at 15.8 µM] | cytotoxicity increase [9] -4.96% [at 15.8 µM] | activity change, negative = cytotoxic [10] -11.5% [at 15.8 µM]

Cc1cccc(C)c1C
inactive: Potency [1] | Potency [2] | Potency [3] | Potency [4] | Potency [5] | Potency [6] | Potency [7] | Potency [8] | Potency [9] | Potency [10]

CCc1cccc(CC)c1
inactive: Potency [1] | Potency [2] | Potency [3] | Potency [4] | Potency [5] | Potency [6] | Potency [7] | Potency [8] | Potency [9] | Potency [10]

C=CC(=O)OCCOC1C2CCC1C1CC=CC12 (stereo unspecified)
inactive: cytotoxicity increase [1] -1.04% [at 15.8 µM] | activity change, negative = cytotoxic [2] 3.75% [at 15.8 µM] | cytotoxicity [3] -5.89% [at 15.8 µM] | cytotoxicity increase [4] -11.6% [at 15.8 µM] | activity change, negative = cytotoxicity [5] 4.39% [at 15.8 µM] | cytotoxicity increase [6] -0.486% [at 15.8 µM] | cytotoxicity [7] -3.66% [at 15.8 µM] | cytotoxicity increase [8] -7.81% [at 15.8 µM] | cytotoxicity increase [9] -0.0811% [at 15.8 µM]

Nc1cccnc1N
inactive: Potency [1] | Potency [2] | Potency [3] | Potency [4] | Potency [5] | Potency [6] | Potency [7] | Potency [8] | Potency [9] | Potency [10]

CCOc1nc(F)cc2nc(S(=O)(=O)Nc3c(Cl)cccc3C(=O)OC)nn12
inactive: Potency [1] | Potency [2] | Potency [3] | Potency [4] | Potency [5] | Potency [6] | Potency [7] | Potency [8] | Potency [9]

CCOC(=O)[C@H](C)O
inactive: Potency [1] | Potency [2] | Potency [3] | Potency [4] | Potency [5] | Potency [6] | Potency [7] | Potency [8] | Potency [9] | Potency [10]

CC1(C)[C@H]2CC[C@]1(C)C(=O)C2
inactive: Potency [1] | Potency [2] | Potency [3] | Potency [4] | Potency [5] | Potency [6] | Potency [7] | Potency [8] | Potency [9] | Potency [10]
